The values below come from PubChem BioAssay.

Each structure is given as a SMILES string. The source made the active and inactive calls. Unless noted, no rule for the calls is given here.

A short description of assay [1]: liver-stage malaria parasite load reduction – cell-based, known kinase inhibitor set, luminescence, hepatoma host viability (AID 624392).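 Also: infected cells incubated roughly two days before readout.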 Conditions: Plasmodium liver stage in hepatoma cells, luciferase luminescence, concentration not given here; liver cell % of control: measured here: host liver cell viability; parasite % of control: stronger effect = lower value.
A short description of assay [2]: altered dexamethasone sensitivity, NF-kB reporter, cell-based, luciferase, IL-1B stimulus (AID 624486).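 As to percent of negative control (+Dex): 100% = mean signal of vehicle control wells on the plate.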 Conditions: IL-1B + dexamethasone, luminescence; percent of negative control (+Dex): actives lie on both sides, concentration not given here; z-score: measured here: IL-1B alone, no Dex.
Assay [3] deals with Cellular tumor antigen p53 (Homo sapiens) (UniProt P04637). The assay can be described thus: GFP-p53 level modulators in HPV16+ cells – imaging, known kinase inhibitor set, EGFP/DsRed ratio (AID 1053116).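 Also: cells exposed to compounds for 24 h at 37 °C before reading.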 To be noted: GFP-p53 stability, stronger effect = higher value; EGFP object count: measured here: GFP-p53 positive objects count.
Cellular tumor antigen p53 (Homo sapiens), sequence (P04637 whole entry, looked up): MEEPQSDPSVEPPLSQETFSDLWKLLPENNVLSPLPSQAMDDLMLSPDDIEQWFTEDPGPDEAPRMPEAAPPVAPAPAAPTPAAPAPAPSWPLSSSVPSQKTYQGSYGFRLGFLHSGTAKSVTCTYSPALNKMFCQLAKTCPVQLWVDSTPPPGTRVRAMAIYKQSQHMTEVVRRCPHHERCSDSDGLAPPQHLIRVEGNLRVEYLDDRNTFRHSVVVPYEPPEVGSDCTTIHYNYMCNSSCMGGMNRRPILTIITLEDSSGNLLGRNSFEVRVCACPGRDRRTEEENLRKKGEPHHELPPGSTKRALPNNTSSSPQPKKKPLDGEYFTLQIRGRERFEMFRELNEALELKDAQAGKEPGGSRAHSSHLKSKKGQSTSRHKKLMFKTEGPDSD
Assay [4] can be described thus: inducers of IRF3 signaling, differentiated THP-1 – cell-based, PMA-stimulated THP-1, luminescence (AID 1053176). To be noted: PMA-differentiated THP-1, IRF3 reporter luminescence; stronger effect = higher value.
Assay [5] can be described thus: Wnt pathway potentiators raising nuclear beta-catenin – imaging, WNT3A-conditioned medium, mouse C2C12, NPC library, primary screen (AID 1117326; in the data active = nuclear beta-catenin stimulation mostly above about 4.2%, no sharp cut-off; inactive = mostly below about 10%). To be noted: stronger effect = higher value.
Assay [6] in a line: stimulators of insulin release from INS-1E, primary screen, cell-based, 5 mM glucose, NPC library (AID 1117329;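 active = compound raises insulin release from rat beta cells at 5 mM glucose, no numeric limit stated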). Conditions: rat INS-1E insulin secretion, at 10 µM, stronger effect = higher value.
A short description of assay [7]: growth inhibition of GSK3B-pretreated HCT116 cells – cell-based, CellTiter-Glo, 0.2 to 20 µM (AID 1117336;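 active = compounds lowering colon cancer cell viability after pretreatment blocking the GSK3B kinase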). To be noted: HCT116 viability after GSK3B inhibitor, at 20 µM, stronger effect = higher value.
Assay [8] is described as follows: inhibition of endothelial tube formation, primary screen, imaging, VEGF stimulated, CD31 staining, tube area, NPC library (AID 1117340;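 active = compound that reduces growth-factor-driven endothelial tube area in a mixed cell culture, no cutoff stated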). Conditions: VEGF-stimulated ADSC/ECFC co-culture, at 10 µM, stronger effect = higher value.
The nature of assay [9]: GLP1 release stimulators, primary, NCI-H716, NPC library (AID 1117341;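 active = compound raises GLP1 secretion from the human gut endocrine cells, with no numeric limit stated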). Conditions: NCI-H716 cells, at 10 µM, stronger effect = higher value.
A short description of assay [10]: HCT116 colon cancer cell growth inhibition, primary screen, CellTiter-Glo luminescence, NPC library (AID 1117342;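 active = compounds that lower survival of HCT116 colon cancer cells in the luminescence readout, no numeric limit stated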). Conditions: at 20 µM (top of the series). On the technique in general: ATP-based viability assays read luminescence as a measure of living cells.
Assay [11] can be described thus: reduced SW480 viability measured with CellTiter-Glo, NPC library, primary (AID 1117343;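 active = compounds that lower viability of the colon cancer cells in the luminescence readout, with no numeric limit stated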). To be noted: CellTiter-Glo luminescence; at 20 µM (top of the series).
Assay [12] can be described thus: NPC library primary testing for decreased DLD-1 cell viability via CellTiter-Glo (AID 1117346;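 active = compounds that lower survival of DLD-1 colon cancer cells in the luminescence readout, no cutoff given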). Conditions: DLD-1 viability, CellTiter-Glo luminescence; at 20 µM (top of the series).
A short description of assay [13]: C. elegans survival during P. aeruginosa infection – whole organism (AID 651566).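 Also: tested at 14 µM; sign flipped so higher z means a lower ratio.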 Conditions: C. elegans killed by P. aeruginosa, survival ratio.
Assay [14] can be described thus: pro-inflammatory signaling induction in mouse macrophages – cell-based, murine, luminescence (AID 652131). To be noted: murine macrophage pro-inflammatory reporter, stronger effect = higher value.
Assay [15] can be described thus: MELAS cybrid and Rieske KO viability enhancers – cell-based, MELAS cybrids, Rieske KO mouse fibroblasts, CellTiter-Glo, primary screen (AID 1508586;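 active = mean z-score across replicates of 1.96 or higher in either the MELAS or the Rieske mutant cell line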;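 also: z relative to plate mean and SD of compound and empty wells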). To be noted: low glucose.

Consider `Nc1c(C(=O)c2cccc(-c3cccnc3)c2)cnn1-c1ccc(F)cc1`, for which, in assay [1], the liver cell % of control amounted to 219% and the parasite % of control is 7.92% (inactive). For the same compound, in assay [2], the percent of negative control (+Dex) is 111% (inactive) and the z-score was found to be 0.475. In assay [3], the EGFP object count turned out to be 3 and the EGFP/DsRed ratio was 0.0451 (inactive). In addition, in assay [4], the fraction signal was -0.005 (inactive).

As to `Cn1c(=O)c(Oc2ccc(F)cc2F)cc2cnc(NCC(C)(C)O)nc21`, in assay [1], the liver cell % of control came to 102% and the parasite % of control is 62.1% (inactive). Moreover, in assay [2], the percent of negative control (+Dex) is 101% (inactive) and the z-score is -0.01. In [3], the EGFP object count is 4 and the EGFP/DsRed ratio was 0.146 (inactive). For the same compound, the fraction signal in assay [4] was -0.001 (inactive).

For `Cn1cc(C2=C(c3cccc4ccccc34)C(=O)NC2=O)c2ccccc21`, in assay [1], the liver cell % of control is 108% and the parasite % of control is 33.9% (inactive). In assay [2], the percent of negative control (+Dex) was 95.5% (inactive) and the z-score is -1.1. Also, in assay [3], the EGFP object count is 14 and the EGFP/DsRed ratio is 0.386 (inactive). For the same compound, in assay [4], the fraction signal was -0.007 (inactive).

Consider `O=c1c(Oc2ccc(F)cc2F)cc2cnc(NC3CCOCC3)nc2n1CCCO`, for which, in [1], the liver cell % of control came out at 122% and the parasite % of control was 71.8% (inactive). In assay [2], the percent of negative control (+Dex) was 92% (inactive) and the z-score was -0.815. In addition, in [3], the EGFP object count was found to be 2.5 and the EGFP/DsRed ratio was 0.0231 (inactive). In addition, the fraction signal in assay [4] was 0.0075 (inactive).

For `Cn1cc(C2=C(c3cn(CCCCCSC(=N)N)c4ccccc34)C(=O)NC2=O)c2ccccc21`, in [1], the liver cell % of control worked out at 88.1% and the parasite % of control was 29.3% (inactive). Besides, in assay [2], the percent of negative control (+Dex) was 99.5% (inactive) and the z-score amounted to 1.02. Moreover, in assay [3], the EGFP object count was 24.5 and the EGFP/DsRed ratio is 0.037 (inactive). In addition, the fraction signal in assay [4] is -0.007 (inactive).

Consider `Nc1c(C(=O)c2cccc(CCC3(O)CCCC3)c2)cnn1-c1ccc(F)cc1`, for which, in [1], the liver cell % of control worked out at 112% and the parasite % of control was 81% (inactive). In assay [2], the percent of negative control (+Dex) was 105% (inactive) and the z-score is -0.24. Further, in [3], the EGFP object count worked out at 2.5 and the EGFP/DsRed ratio is 0.0989 (inactive). Moreover, the fraction signal in assay [4] was -0.0005 (inactive).

As for `CC(=O)N1CCC(Nc2ncc3cc(Oc4ccc(F)cc4F)c(=O)n(C)c3n2)CC1`, in [1], the liver cell % of control was found to be 113% and the parasite % of control is 81.4% (inactive). Besides, in assay [2], the percent of negative control (+Dex) is 102% (inactive) and the z-score is 0.13. In addition, in [3], the EGFP object count turned out to be 2 and the EGFP/DsRed ratio was 0.0142 (inactive). Moreover, the fraction signal in assay [4] is -0.005 (inactive).

`Cn1cc(C2=C(c3cn(CCCCN)c4ccccc34)C(=O)NC2=O)c2ccccc21`: in assay [1], the liver cell % of control was 117% and the parasite % of control was 65.7% (inactive). Moreover, in assay [2], the percent of negative control (+Dex) is 98.5% (inactive) and the z-score came out at 0.945. Further, in assay [3], the EGFP object count is 3.5 and the EGFP/DsRed ratio was 0.117 (inactive). In [4], the fraction signal is 0.01 (inactive).

As to `N[C@H](Cc1c[nH]c2ccccc12)C(=O)O`, the nuclear beta-catenin stimulation in [5] (at 10 µM) was 0.6% (inactive); in assay [5] (stimulation, at 2 µM), 1%. Moreover, the insulin secretion stimulation in assay [6] is 2.7% (inactive). Moreover, the viability decrease in [7] was 6.2% (inactive). Further, the tube area decrease in assay [8] was 1.5% (inactive). The GLP1 secretion stimulation in assay [9] was -2.5% (inactive). In addition, in assay [10], the inhibition of viability is -1.87% (inactive). Also, the viability decrease (inhibition) was 6.5% (inactive) in assay [11] and 1.8% (inactive) in [12].

In turn, `Fc1ccc(-c2ncn(C3CCNCC3)c2-c2ccnc(Oc3ccc(F)c(F)c3)n2)cc1` yielded a liver cell % of control in [1] of 83%. For the same compound, the parasite % of control in [1] was 166% (inactive). In [2], the percent of negative control (+Dex) was 106% (inactive). The z-score in [2] was 1.34; in assay [13] it was 0.595 (inactive); in assay [14] it was 0.167 (inactive); in [15] (MELAS cybrid survival, CellTiter-Glo 48 h, stronger effect = higher value), -0.134 (inactive); in assay [15] (Rieske KO mouse fibroblast survival, CellTiter-Glo 72 h) it was -0.514. In addition, the fraction signal in assay [4] is 0.003 (inactive).

Take `CCC(=O)Nc1ccc(O)cc1`: the nuclear beta-catenin stimulation in assay [5] (at 10 µM) was 9.3% (inactive); in [5] (stimulation, at 2 µM) it was 1.9%. The insulin secretion stimulation in assay [6] is -2.2% (inactive). In addition, the viability decrease in assay [7] was -1% (inactive). For the same compound, in [8], the tube area decrease is 16% (inactive). Further, the GLP1 secretion stimulation in assay [9] was 4.4% (inactive). Also, the inhibition of viability in [10] was 12.2% (inactive). In addition, the viability decrease (inhibition) in assay [11] is 27% (inactive); in [12], 14.6% (inactive).
